From PubChem BioAssay (NCATS)
Several values for one entry are separate records, joined by “and”; a condition that tells them apart may be missing. Equal entries are not always repeated. Inconclusive results are not listed. Activity calls are given as the source filed them. Unless noted, the call rests on the fitted dose curve; in most records, active means well fitted curve in the direction sought with a large enough effect; inconclusive means small, poorly fitted or top-dose-only effect, or another doubt; inactive means no such curve, though single readings can be large; an effect the other way counts as inactive or inconclusive. Numbered stars: 1 amine (or outer) side, 2 acyl side, 3 side chain; on linkers, the order of the positions; unused ones are H or OH. Bridge positions count the residues as written; N and C are the ends. Square brackets hold non-standard residues; d marks the D form. Peptide text beside a SMILES is read from it. I, II: the chains in the order shown. Actinocin(9to1) = Cc1c2oc3c(C)ccc(C(=O)[*:1])c3nc-2c(C(=O)[*:2])c(N)c1=O; NMeV = CN[C@H](C(=O)O)C(C)C; Sar = CNCC(=O)O

How the values were obtained:
[1] = qHTS assay for small molecule agonists of the antioxidant response element (ARE) signaling pathway (AID 651741; active means well fitted activation curve with a large enough effect in the signal ratio; the % refers to the signal ratio; further: potency means the concentration at half of the fitted maximal effect; on activation: % of control where 0% means no effect)
Procedure, shortened: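 Reporter: beta-lactamase under ARE, stably in HepG2. Exposure: 16 h, 37 C, compounds delivered in DMSO by pin tool after 5 h cell preincubation. Readout: FRET substrate fluorescence after 2 h at RT.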

[2] = target: Tumor necrosis factor (Homo sapiens) (UniProt P01375); assay: qHTS assay to identify small molecules that stimulate Tumor Necrosis Factor-alpha (TNF-alpha) secretion (AID 651757; active means well fitted curve in the direction sought with a large enough effect in the signal ratio; the % refers to the signal ratio; further: 0% is about no effect)
Tumor necrosis factor (Homo sapiens), sequence (P01375 whole entry, looked up): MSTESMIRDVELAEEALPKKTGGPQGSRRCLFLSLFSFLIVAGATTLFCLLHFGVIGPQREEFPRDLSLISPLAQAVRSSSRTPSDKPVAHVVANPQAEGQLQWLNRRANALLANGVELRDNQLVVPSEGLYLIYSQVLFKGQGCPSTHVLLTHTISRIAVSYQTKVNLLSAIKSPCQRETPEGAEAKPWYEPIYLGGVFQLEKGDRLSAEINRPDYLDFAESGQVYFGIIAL
Procedure, shortened: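 Human monocytic THP-1 cells are plated, treated with compound and held at 37 C for 17 hrs. Labeled anti-TNF-alpha antibody mixture is then added; after 3 hr at room temperature, TR-FRET signal reports secreted TNF-alpha.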

[3] = target: Peroxisome proliferator-activated receptor alpha (Homo sapiens) (UniProt Q07869); assay: qHTS assay for small molecule agonists of the peroxisome proliferator-activated receptor alpha (PPARalpha) signaling pathway (AID 651778); conditions: PathHunter PPARalpha complementation, chemiluminescence, 6 h; max response: stronger effect = higher value; further: potency means the concentration at half of the fitted maximal effect; on max response: % of control where 0% means no effect
Peroxisome proliferator-activated receptor alpha (Homo sapiens), sequence (Q07869 whole entry, looked up): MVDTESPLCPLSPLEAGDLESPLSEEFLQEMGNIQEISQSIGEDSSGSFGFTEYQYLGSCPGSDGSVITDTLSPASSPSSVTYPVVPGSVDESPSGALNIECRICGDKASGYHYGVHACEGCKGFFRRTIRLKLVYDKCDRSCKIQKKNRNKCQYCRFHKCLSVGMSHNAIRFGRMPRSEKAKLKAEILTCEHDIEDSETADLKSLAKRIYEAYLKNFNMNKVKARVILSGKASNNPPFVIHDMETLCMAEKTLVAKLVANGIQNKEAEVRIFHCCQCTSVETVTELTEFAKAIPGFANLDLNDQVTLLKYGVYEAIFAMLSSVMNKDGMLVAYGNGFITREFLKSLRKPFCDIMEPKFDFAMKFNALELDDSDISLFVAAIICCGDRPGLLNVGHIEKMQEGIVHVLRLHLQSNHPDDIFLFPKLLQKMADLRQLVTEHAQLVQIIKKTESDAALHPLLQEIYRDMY
Procedure, shortened: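 Cells plated at 2,000/well and held overnight at 37 C, 5% CO2, then compound added by pin tool for 6 hr; after PathHunter detection reagent and 60 min at room temperature, chemiluminescence from enzyme complementation was read.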

[4] = target: Nuclear receptor ROR-gamma (Homo sapiens) (UniProt P51449); assay: qHTS assay for small molecule antagonists of the retinoid-related orphan receptor gamma (ROR-gamma) signaling pathway (AID 651802); further: nearly all actives have a fitted effect of over 60% in size; further: potency means the concentration at half of the fitted maximal effect
Nuclear receptor ROR-gamma (Homo sapiens), sequence (P51449 whole entry, looked up): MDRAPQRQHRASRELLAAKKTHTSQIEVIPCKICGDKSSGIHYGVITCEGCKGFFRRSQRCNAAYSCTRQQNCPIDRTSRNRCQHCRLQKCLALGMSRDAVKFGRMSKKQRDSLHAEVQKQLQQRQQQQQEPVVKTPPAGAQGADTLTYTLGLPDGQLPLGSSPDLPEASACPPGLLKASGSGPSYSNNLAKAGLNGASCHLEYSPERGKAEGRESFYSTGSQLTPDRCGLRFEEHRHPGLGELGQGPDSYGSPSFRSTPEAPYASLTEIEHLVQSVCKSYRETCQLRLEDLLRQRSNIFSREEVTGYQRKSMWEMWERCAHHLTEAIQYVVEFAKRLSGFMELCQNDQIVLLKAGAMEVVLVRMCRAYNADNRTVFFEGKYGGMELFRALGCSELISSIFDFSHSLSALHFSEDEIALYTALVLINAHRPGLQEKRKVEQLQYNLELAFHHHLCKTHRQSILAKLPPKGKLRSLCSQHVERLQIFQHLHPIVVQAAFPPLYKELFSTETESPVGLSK
Procedure, shortened: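 Steps: cells dispensed; compound or DMSO transferred by pin tool; doxycycline added to induce the ROR response element-driven luciferase; plates held 16hr at 37C; ONE-Glo added and luminescence measured.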

[5] = qHTS assay for small molecule activators of the p53 signaling pathway (AID 651743; active means well fitted activation curve with a large enough effect in the signal ratio, not every such curve was filed as active; the % refers to the signal ratio; further: potency means the concentration at half of the fitted maximal effect; on activation: % of control where 0% means no effect); conditions: HCT-116 p53RE-bla, beta-lactamase FRET ratio, 16 h; activation: stronger effect = higher value
Procedure, shortened: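 Agonist-mode quantitative HTS in HCT-116 cells carrying a p53-response-element beta-lactamase reporter; 16 h compound treatment at 37 C, then FRET substrate loading for 2 h at room temperature and fluorescence read.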

[6] = qHTS assay for small molecule activators of the nuclear factor-kappa B (NF-kB) signaling pathway (AID 651749; active means well fitted activation curve with a large enough effect in the signal ratio; the % refers to the signal ratio; further: % of control where 0% means no effect); conditions: NF-kB-bla ME-180 cells, beta-lactamase FRET ratio, 16 h; stronger effect = higher value
Procedure, shortened: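 Human ME-180 cervical cells with an NF-kB-bla construct; compounds added via 23 nL pin transfer, DMSO as vehicle; incubation 16 hr. Reporter activity measured by FRET disruption.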

[7] = qHTS assay for small molecule disruptors of the mitochondrial membrane potential - 1 hr assay (AID 651754; calls by dose curve; further: nearly all actives have a fitted effect of over 35% in size; further: potency means the concentration at half of the fitted maximal effect)
Procedure, shortened: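 Loss of mitochondrial potential shifts the cationic dye from red mitochondrial aggregates to green cytoplasmic monomers. Cells (HepG2) are treated with compound for 1 hr before a 30 min dye incubation at 37C.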

[8] = qHTS assay for small molecule disruptors of the mitochondrial membrane potential - 5 hr assay (AID 651755; calls by dose curve; further: nearly all actives have a fitted effect of over 40% in size; further: potency means the concentration at half of the fitted maximal effect)
Procedure, shortened: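 Seed HepG2 overnight, add compound, incubate 5 hr at 37C and 5% CO2, stain 30 min with Mito-MPS, then measure monomer (490/535 nm) and aggregate (540/590 nm) fluorescence.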

[9] = qHTS assay for small molecule agonists of the antioxidant response element (ARE) signaling pathway measured by Nrf2-dependant transcriptional activity (AID 720636; active means well fitted curve in the direction sought with a large enough effect in the repeat runs; an effect the other way counts as inactive or inconclusive; further: % of control where 0% means no effect)
Procedure, shortened: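 ARE-luc HepG2 cells carrying an Nrf2-responsive luciferase reporter, in medium with 1% dialyzed FBS, exposed to compound for 16 hr at 37 C, 5% CO2. Luminescence read 30 min after ONE-Glo addition.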

[10] = qHTS for compounds that reverse cellular toxicity of Amyloid beta (A-beta) peptide in yeast: LOPAC Validation Assay (AID 720559);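 further: plate controls were DMSO for no effect and equimolar ferric chloride plus clioquinol rescue for full effect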
Procedure, shortened: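 Rescue of A-beta toxicity was scored as yeast growth by 600 nm absorbance after 48 hr at 30 C with compound. Normalization used DMSO (negative) and equimolar ferric chloride plus clioquinol (positive).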

[11] = qHTS for Activators of Parkin Expression: LOPAC Validation Assay (NLuc Reporter) (AID 720572;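 further: 0% = DMSO and 100% = positive control compound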)
Procedure, shortened: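 Cells harboring the Parkin-promoter coincidence reporter were treated for 24 h at seven concentrations. NLuc output was measured sequentially after the FLuc channel and scaled between DMSO and positive control values.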

[12] = qHTS for Activators of Parkin Expression: LOPAC Validation Assay (FLuc Reporter) (AID 720573;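 further: 0% = DMSO and 100% = positive control compounds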)
Procedure, shortened: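 FLuc signal from Parkin-promoter coincidence reporter neuronal cells, normalized to DMSO and positive control (100%). Cells (1,500/well) pre-incubated 24 h, then exposed to LOPAC compounds in 7-point dose response for 24 h at 37 C, 5% CO2.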

[13] = target: Arylsulfatase A (Homo sapiens) (UniProt P15289); assay: qHTS screen for enhancers of Arylsulfatase A (ASA1): LOPAC Validation Assay (AID 720538); conditions: outcome: dose series up to 57.5 µM; further: 0% is about no effect
Arylsulfatase A (Homo sapiens), sequence (P15289 whole entry, looked up): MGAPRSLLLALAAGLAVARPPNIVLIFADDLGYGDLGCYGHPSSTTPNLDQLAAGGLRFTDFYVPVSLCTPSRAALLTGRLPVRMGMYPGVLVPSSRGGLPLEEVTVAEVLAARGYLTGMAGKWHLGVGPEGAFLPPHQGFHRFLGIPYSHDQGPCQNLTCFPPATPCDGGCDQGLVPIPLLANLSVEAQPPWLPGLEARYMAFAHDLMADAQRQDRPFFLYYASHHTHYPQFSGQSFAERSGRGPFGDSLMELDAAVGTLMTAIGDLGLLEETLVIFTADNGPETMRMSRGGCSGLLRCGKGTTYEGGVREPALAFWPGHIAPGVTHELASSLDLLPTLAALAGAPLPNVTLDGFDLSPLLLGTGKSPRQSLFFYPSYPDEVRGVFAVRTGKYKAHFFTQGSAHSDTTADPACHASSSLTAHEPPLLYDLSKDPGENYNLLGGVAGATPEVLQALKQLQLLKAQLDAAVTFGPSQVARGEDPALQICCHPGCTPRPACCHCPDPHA
Procedure, shortened: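 Enhancer assay in patient-derived MLD fibroblasts carrying ASA-I179S: 48 h compound exposure at 37 C, then 14 h room-temperature pNCS turnover (0.5 mM final) in lysis buffer. Read by fluorescence at 525/598 nm after NaOH stop.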

[14] = Cell Proliferation Assay against the TMD8 Cell Line (AID 651645); conditions: TMD8 DLBCL cell line proliferation/viability; at 46.1 µM (top of the series) unless noted;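 further: cells exposed to compound for 48 h before reading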
Procedure, shortened: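 Viability by CellTiter-Glo after 48 h compound exposure of 500 log-phase TMD8 cells per well (RPMI, 5% FBS). Percent activity scaled between DMSO (100%) and 9.2 uM final bortezomib (0%).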

[15] = Cell Proliferation Assay against the HBL1 Cell Line (AID 651646); conditions: HBL1 DLBCL cells; at 92.2 µM (top of the series) unless noted;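 further: cells exposed to compound for 48 h before reading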
Procedure, shortened: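 After a 48 h incubation of 500 HBL1 cells/well in phenol red-free RPMI plus 5% FBS, relative luciferase units from CellTiter-Glo gave percent activity against DMSO and 9.2 uM bortezomib (final) controls.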

[16] = Cell Proliferation Assay against the TMD8 Cell Line (Caspase readout at 16 hrs) (AID 651712); conditions: TMD8 lymphoma cells, caspase activation luminescence; further: potency means the concentration at half of the fitted maximal effect
Procedure, shortened: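 16 h, 37 °C, TMD8 (500 cells/well), RPMI/5% FBS no phenol red; Caspase-Glo 3/7, 15 min RT, luminescence; %act: DMSO 0, bortezomib 9.2 uM final 100.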

[17] = Cell Proliferation Assay against the TMD8 Cell Line (Caspase readout at 8 hrs) (AID 651713); further: potency means the concentration at half of the fitted maximal effect
Procedure, shortened: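 Caspase 3/7 activation in ABC DLBCL TMD8 cells is measured by luminescence after an 8 h compound exposure at 37C. Relative light units are scaled between DMSO (0%) and 9.2 uM final bortezomib (100%).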

[18] = target: Tyrosine-protein kinase Yes (Homo sapiens) (UniProt P07947); assay: qHTS for small molecule inhibitors of Yes1 kinase: Primary Screen (AID 686947);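 further: plate controls were DMSO with enzyme for no effect and no-enzyme DMSO wells for full effect; nearly all actives have a fitted effect of over 60% in size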
Tyrosine-protein kinase Yes (Homo sapiens), sequence (P07947 whole entry, looked up): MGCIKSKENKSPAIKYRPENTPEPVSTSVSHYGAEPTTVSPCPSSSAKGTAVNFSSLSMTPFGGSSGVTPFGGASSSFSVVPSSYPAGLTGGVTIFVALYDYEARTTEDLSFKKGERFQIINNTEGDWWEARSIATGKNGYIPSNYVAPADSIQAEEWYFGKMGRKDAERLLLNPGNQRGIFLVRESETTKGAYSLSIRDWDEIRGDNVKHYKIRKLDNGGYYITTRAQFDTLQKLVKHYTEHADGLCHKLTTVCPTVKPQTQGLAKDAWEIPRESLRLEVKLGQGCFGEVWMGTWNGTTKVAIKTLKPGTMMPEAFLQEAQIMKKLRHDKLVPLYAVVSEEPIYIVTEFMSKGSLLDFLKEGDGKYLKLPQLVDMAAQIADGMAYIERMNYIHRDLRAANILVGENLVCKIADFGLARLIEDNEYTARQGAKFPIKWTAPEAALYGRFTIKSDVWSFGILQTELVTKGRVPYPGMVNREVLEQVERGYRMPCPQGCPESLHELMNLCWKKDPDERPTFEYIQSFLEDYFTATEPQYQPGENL
Procedure, shortened: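 ADP-Glo luminescence reports ADP formed by 4 nM Yes1 phosphorylating poly(E4Y) (0.3 mg/mL) with 0.1 mM ATP for 60 min at room temperature, following 20 min compound preincubation; normalised between DMSO wells with and without enzyme.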

[19] = qHTS for small molecule inhibitors of Yes1 kinase: Counter Assay (AID 686950);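 further: no kinase present so only ADP-Glo detection of a fixed ADP amount is tested; luminescence from ADP-Glo reporting ADP in a fixed ATP and ADP mixture; 0% = DMSO wells with ATP plus ADP and -100% = ATP-only wells without ADP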
Procedure, shortened: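 Measuring interference with ADP-Glo, the assay ran 60 min at room temperature on an ATP/ADP mix lacking enzyme. Values were normalized to ATP-plus-ADP (maximum) and ATP-only (minimum) DMSO controls.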

C=C(CC)C(=O)c1ccc(OCC(=O)O)c(Cl)c1Cl
Potency [1]: 2.37 µM (active)
outcome [2]: inactive
max response [3]: -4.86% (inactive)
Potency [4]: 37.6 µM (active)

CC(O)C(=O)O (configuration not stated)
Potency [1]: inactive
activation [5]: -0.0251% (inactive)
activation [6]: -0.579% (inactive)
Potency [7]: inactive
Potency [8]: inactive
outcome [2]: inactive
max response [3]: -0.871% (inactive)
Potency [4]: inactive
Potency [9]: inactive

C[C@]12CC[C@@H]3c4ccc(O)cc4CC[C@H]3[C@@H]1CC[C@@H]2O
activation [5]: 8.17% (inactive)
outcome [2]: inactive
max response [3]: 0.86% (inactive)
Potency [4]: 33.5 µM (active)
outcome [10]: inactive
outcome [11]: inactive
outcome [12]: inactive
Potency [9]: inactive

Oc1ccc(O)cc1
Potency [1]: 2.11 µM (active)
activation [6]: -1.26% (inactive)
Potency [7]: inactive
Potency [8]: inactive
max response [3]: -2.94% (inactive)
Potency [4]: 10.6 µM (active)
outcome [13]: inactive
outcome [10]: inactive
outcome [11]: inactive
outcome [12]: inactive

O=C1OC(c2ccc(O)cc2)(c2ccc(O)cc2)c2ccccc21
Potency [1]: inactive
activation [5]: 9.17% (inactive) and -8.34% (inactive)
activation [6]: -1.2% (inactive) and -2.62% (inactive)
outcome [2]: inactive
max response [3]: -2.04% (inactive) and -2.85% (inactive)
Potency [4]: 66.8 µM (active)
Potency [9]: inactive

CC(=O)Oc1ccc(C(c2ccc(OC(C)=O)cc2)c2ccccn2)cc1
activation [5]: 13.1% (inactive)
Potency [7]: inactive
Potency [8]: inactive
outcome [2]: inactive
max response [3]: -4.57% (inactive)
Potency [4]: inactive
Potency [9]: inactive

Cc1cc(=O)n(-c2ccccc2)n1C
Potency [1]: inactive
activation [5]: 0.703% (inactive)
activation [6]: -1.22% (inactive)
max response [3]: 0.347% (inactive)
Potency [9]: inactive

C=CCc1ccc(O)c(OC)c1
Potency [1]: inactive
activation [5]: 0.303% (inactive) and -4.38% (inactive)
outcome [2]: inactive
max response [3]: -0.867% (inactive) and -4.24% (inactive)
Potency [4]: inactive
Potency [9]: inactive

Nc1ccc(C(=O)O)cc1
Potency [1]: inactive
activation [5]: -1.83% (inactive)
activation [6]: 0.93% (inactive)
outcome [2]: inactive
max response [3]: 2.41% (inactive)
Potency [4]: inactive
Potency [9]: inactive

COc1cccc2c1C(=O)c1c(O)c3c(c(O)c1C2=O)C[C@@](O)(C(=O)CO)C[C@@H]3O[C@H]1C[C@H](N)[C@H](O)[C@H](C)O1
viability (% of control) [14]: 0.7%
viability, percent of control [15]: 20.5% [at 46.1 µM]
Potency [16]: 0.0372 µM (active)
Potency [17]: 3.32 µM (active)
Potency [5]: 1.58 µM (active)
activation [6]: -4.76% (inactive)
Potency [7]: 2.66 µM (active)
Potency [8]: 2.66 µM (active)
max response [3]: -6.93% (inactive) and -6.66% (inactive)
outcome [18]: inactive
outcome [19]: inactive
Potency [9]: inactive

CCCCCCc1ccc(O)cc1O
Potency [1]: 66.8 µM (active)
activation [5]: 7.68% (inactive) and 3.42% (inactive)
Potency [7]: 37.6 µM (active)
Potency [8]: 37.6 µM (active)
outcome [2]: inactive
max response [3]: -0.464% (inactive) and 3.82% (inactive)
Potency [9]: inactive

CC/C(=C(/CC)c1ccc(O)cc1)c1ccc(O)cc1
Potency [1]: 24.3 µM (active) and 29.8 µM (active)
activation [5]: 37.6% (inactive)
outcome [2]: inactive
max response [3]: -0.699% (inactive) and -4.24% (inactive)
Potency [9]: inactive

Nc1ccn([C@@H]2O[C@H](CO)[C@@H](O)C2(F)F)c(=O)n1
viability (% of control) [14]: 1.47% [at 92.2 µM]
viability, percent of control [15]: 55.7%
Potency [16]: 0.0382 µM (active)
outcome [18]: inactive
outcome [19]: inactive

Oc1c(Cl)cc(Cl)cc1Sc1cc(Cl)cc(Cl)c1O
Potency [5]: 7.94 µM (active) and 14.1 µM (active)
Potency [7]: 10.6 µM (active)
Potency [8]: 13.3 µM (active)
outcome [2]: inactive
Potency [3]: 28.2 µM (active) and 25.1 µM (active)
Potency [4]: 4.73 µM (active)
Potency [9]: inactive

Cc1c2oc3c(C)ccc(C(=O)N[C@@H]4C(=O)N[C@H](C(C)C)C(=O)N5CCC[C@H]5C(=O)N(C)CC(=O)N(C)[C@@H](C(C)C)C(=O)O[C@@H]4C)c3nc-2c(C(=O)N[C@@H]2C(=O)N[C@H](C(C)C)C(=O)N3CCC[C@H]3C(=O)N(C)CC(=O)N(C)[C@@H](C(C)C)C(=O)O[C@@H]2C)c(N)c1=O (I: T[dV]P[Sar][NMeV] / II: T[dV]P[Sar][NMeV]; ester I:1-I:C, II:1-II:C; linker I:N-II:N via Actinocin(9to1))
activation [5]: -13% (inactive)
Potency [7]: inactive
Potency [8]: inactive
outcome [2]: inactive
max response [3]: -5.12% (inactive) and -0.626% (inactive)
Potency [4]: 0.0266 µM (active)

O=c1ccc2ccccc2o1
Potency [1]: 501 µM (active)
activation [5]: -4.62% (inactive) and -2.73% (inactive) and -3.41% (inactive)
activation [6]: -0.596% (inactive) and -0.85% (inactive) and -2.41% (inactive)
outcome [2]: inactive
max response [3]: -5.67% (inactive) and -0.649% (inactive) and -3.56% (inactive)
Potency [4]: inactive
Potency [9]: inactive
